Test results published in PubChem BioAssay (NCI).
Compounds without any hit were thinned out: in the full panel of roughly 83,000, 20% have a hit.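 Interpretation: 100, growth as untreated; towards 0, rising growth inhibition; 0, no net growth; 0 to -100, cell death. Compounds scoring below 10 were considered active.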 A number with no mark means an inactive call. The source made the active and inactive calls.

Columns and labels:
Test in all cases: NCI-60 one-dose screen, 48 h (100 = growth as untreated, 0 = no growth, -100 = all killed)
Conditions in all cases: 10 µM unless noted
DU-145 prostate = system: DU-145 prostate
K-562 leukemia = system: K-562 leukemia
MALME-3M melanoma = system: MALME-3M melanoma
MDA-MB-231 breast = system: MDA-MB-231 breast
RXF 393 renal = system: RXF 393 renal
SF-268 CNS = system: SF-268 CNS
SF-295 CNS = system: SF-295 CNS
SF-539 CNS = system: SF-539 CNS
UACC-257 melanoma = system: UACC-257 melanoma
M14 melanoma = system: M14 melanoma
HCT-15 colon = system: HCT-15 colon
HT29 colon = system: HT29 colon
SNB-75 CNS = system: SNB-75 CNS
SNB-19 CNS = system: SNB-19 CNS
U251 CNS = system: U251 CNS
PC-3 prostate = system: PC-3 prostate
SK-MEL-5 melanoma = system: SK-MEL-5 melanoma
UACC-62 melanoma = system: UACC-62 melanoma
LOX IMVI melanoma = system: LOX IMVI melanoma
SK-MEL-28 melanoma = system: SK-MEL-28 melanoma

| Structure (SMILES) | growth (DU-145 prostate) | growth (K-562 leukemia) | growth (MALME-3M melanoma) | growth (MDA-MB-231 breast) | growth (RXF 393 renal) | growth (SF-268 CNS) [%] | growth (SF-295 CNS) | growth (SF-539 CNS) | growth (UACC-257 melanoma) [%] | growth (M14 melanoma) | growth (HCT-15 colon) | growth (HT29 colon) | growth (SNB-75 CNS) | growth (SNB-19 CNS) [%] | growth (U251 CNS) | growth (PC-3 prostate) | growth (SK-MEL-5 melanoma) | growth (UACC-62 melanoma) | growth (LOX IMVI melanoma) | growth (SK-MEL-28 melanoma) [%] |
| --- | --- | --- | --- | --- | --- | --- | --- | --- | --- | --- | --- | --- | --- | --- | --- | --- | --- | --- | --- | --- |
| COc1cc(C(=O)c2c(-c3ccccc3)oc3c(OC)cccc23)cc(OC)c1OC | 6.56% (active) | 12.3% | 42.2% | -0.456% (active) | -3.42% (active) | 30.1 | 2.79% (active) | -26.1% (active) | 71.1 | 3.87% (active) | 5.88% (active) | 8.2% (active) | 7.41% (active) | 25 | 14.2% | 17.2% | -42.3% (active) | 30.2% | 12.2% | – |
| C=C(C)[C@@H]1CC[C@]2(COC(C)=O)CC[C@]3(C)[C@H](CC[C@@H]4[C@@]5(C)CCCN(C(C)=O)C(C)(C)[C@@H]5CC[C@]43C)[C@@H]12 | 59.9% | 0.971% (active) | 51% | 45.2% | 64.1% | 90.9 | 104% | 81% | 60 | -65.9% (active) | 0.472% (active) | -7.38% (active) | 108% | 84.6 | 6.47% (active) | 65.6% | 84.6% | -2.48% (active) | -98% (active) | 96.6 |
| Cc1nc2cc(O)c(O)cc2cc1Oc1ccc(NC(=O)Nc2ccc(Cl)c(Cl)c2)cc1 | 60.3% | 53.9% | 85.2% | 45% | 20.4% | 65.5 | 95.9% | 56.9% | 88.5 | 80.7% | 37.2% | 48% | 75.8% | 49 | 41.4% | 39.3% | -42.2% (active) | 84.5% | 0.463% (active) | 79.1 |
| CCO/C=N/C1=C(C#N)C(c2ccc(F)cc2)c2sc3c(F)cccc3c2O1 (centres undefined) | 62.4% | 23.5% | 57.6% | 51% | 33.3% | 50.3 | 22% | 28.9% | 60.2 | 29.8% | 26% | 56.8% | 13.4% | 33.2 | 26.6% | 47.9% | 35.5% | 15.2% | 36% | – |
| O=P(O)(O)OCC1OC(n2cnc3c(NCc4ccco4)ncnc32)C(O)C1O (centres undefined) | -58.5% (active) | 63.3% | 87.4% | -21.5% (active) | 4.85% (active) | 29.3 | 34.7% | 16.1% | 77.6 | 34.5% | 5.11% (active) | 16.7% | 8.93% (active) | 31.9 | 38.3% | 9.01% (active) | 40.2% | 45.4% | -30.9% (active) | – |
| C=C1C(=O)O[C@H]2[C@H]1CC/C(COC(=O)CSCSCC(=O)OC/C1=C/CC[C@@]3(C)O[C@H]3[C@H]3OC(=O)C(=C)[C@@H]3CC1)=C\CC[C@@]1(C)O[C@@H]21 | 28.3% | 3.55% (active) | -4.65% (active) | -27.9% (active) | -86.7% (active) | 20.7 | 70.3% | 3.58% (active) | 34.1 | 4.26% (active) | 0.182% (active) | -3.63% (active) | 60.4% | 54 | 10.8% | 0.538% (active) | 66.1% | 24.2% | -48.5% (active) | – |
| CC(C)CCN(CCC(C)C)CC(O)c1cc2c(c3ccccc13)CCCC2 (centres undefined) | 60.8% | 43.5% | 94.3% | 37.7% | 62.1% | 71.9 | 76.5% | 82.1% | 99.4 | 89.3% | 59.4% | 32.2% | 91.6% | 97.8 | 72.9% | 66.4% | 72.7% | 49.8% | 51.9% | – |
| N#Cc1cncc(-c2ccc3ncnc(Nc4cccc(Cl)c4)c3c2)c1 | 63.4% | 87% | 76.8% | 66.6% | 45.9% | 68.5 | 76% | 78% | 72.6 | 83.8% | 77.9% | 66.8% | 65.5% | 63.3 | 62.1% | 63.5% | 75.4% | 81.7% | 91.1% | – |
| CC(=O)ON1CCCC(P(=O)(OCCSC(=O)C(C)(C)C)OCCSC(=O)C(C)(C)C)C1=O (centres undefined) | 42.5% | 19.4% | 17.1% | 25.1% | -26.7% (active) | 19.2 | 55.5% | 57.6% | 54.2 | 34.3% | 12.1% | 19.3% | 52% | 19 | 6.6% (active) | 48.1% | -2.99% (active) | 20.4% | 25.8% | – |
| Cc1ccc(S(=O)(=O)OCCCOS(=O)(=O)c2ccc(C)cc2)cc1 | 95% | 65.9% | 100% | 110% | 107% | 101 | 107% | 122% | 81.1 | 98% | 106% | 102% | 99.7% | 97.9 | 96.4% | 89.3% | 116% | 103% | 108% | – |
| COc1ccc(/C=C(/C(=O)n2cnnn2)c2cc(OC)c(OC)c(OC)c2)cc1 | 25.1% | 15.3% | 62.5% | 36.7% | -4.36% (active) | 49 | -7.45% (active) | -7.92% (active) | 70.2 | -2.57% (active) | 15.5% | 8.2% (active) | 15.4% | 17.4 | 17.9% | 13.1% | 15.2% | 20.1% | 37% | – |
| CC(C)N1C(=O)/C(=c2\sc3n(c2=O)C2C(NN=3)N(C)C(=O)N2C)c2ccccc21 (centres undefined) | 84.3% | 27% | 53.2% | 90.9% | 57.3% | 74.9 | 50.1% | 49.2% | 50 | 44.9% | 37.8% | 31.3% | 4.34% (active) | 61.9 | 48.2% | 55% | 48.8% | 33.4% | 56.6% | 64 |
| COc1ccc(NC(=O)Nc2ccc(OCCCCCC(=O)NO)cc2)cc1 | 106% | 88.3% | 97.5% | 105% | 98.3% | 101 | 109% | 103% | 73.4 | 95.3% | 117% | 88.8% | 93.2% | 102 | 101% | 97.8% | 104% | 89.4% | 96.4% | – |
| COc1ccc(N2CCC(=S)NC2=S)cc1 | 108% | 100% | 101% | 103% | 119% | 94.2 | 101% | 99.9% | 102 | 109% | 101% | 104% | 71.6% | 94.5 | 101% | 107% | 98.2% | 90.3% | 95.3% | – |
| C=C1C(=O)O[C@H]2[C@H]1CC/C(COC(=O)/C=C\C(=O)NCc1ccc(Cn3c(=O)sn(CCCl)c3=O)cc1)=C\CC[C@@]1(C)O[C@@H]21 | 57.6% | 28.9% | 43.6% | 90% | 56.3% | 89 | 103% | 96.5% | 81.8 | 51.6% | 44.8% | 86.6% | 99.5% | 111 | 88.9% | 94.6% | 101% | 85.7% | 67.2% | 87 |
| C=CC(=O)Nc1ccc(Oc2nccc(Nc3nnc(-c4ccc(C)cc4)s3)n2)cc1 | 78.5% | 29.4% | 52.6% | 88.4% | 88% | 77.6 | 56.9% | 83.3% | 86.5 | 57.5% | 71.5% | 103% | 61% | 62.7 | 83% | 52.8% | 46% | 44% | 60.2% | 73.9 |
